Screening results from PubChem.
Anthrax LT inh: anthrax lethal toxin internalization inhibition; Cells, anthrax lethal toxin internalization, FRET ratio (460/530); Potency, µM (doses to about 40 µM), for inactives: at the highest dose activity change, negative = inhibition, most hits filed as inhibitors; 0.67% of 70,000 active; AID 912; further: on the % scale 0 is the no-effect control and ±100 the full control effect; nearly all actives have a fitted effect of over 50% in size
AmpC det inh: inhibitors of E. coli AmpC beta-lactamase with detergent; purified AmpC, nitrocefin hydrolysis with detergent; AID 584; P00811; 0.09% of 71,000 active; Potency, µM (series often up to 28.7 µM), without a hit: at the top dose activity change, negative = inhibition; active means well fitted curve in the direction sought with a large enough effect; inconclusive means small, poorly fitted or top-dose-only effect; further: on the % scale 0 is the no-effect control and ±100 the full control effect
Target sequence (P00811 whole entry, looked up): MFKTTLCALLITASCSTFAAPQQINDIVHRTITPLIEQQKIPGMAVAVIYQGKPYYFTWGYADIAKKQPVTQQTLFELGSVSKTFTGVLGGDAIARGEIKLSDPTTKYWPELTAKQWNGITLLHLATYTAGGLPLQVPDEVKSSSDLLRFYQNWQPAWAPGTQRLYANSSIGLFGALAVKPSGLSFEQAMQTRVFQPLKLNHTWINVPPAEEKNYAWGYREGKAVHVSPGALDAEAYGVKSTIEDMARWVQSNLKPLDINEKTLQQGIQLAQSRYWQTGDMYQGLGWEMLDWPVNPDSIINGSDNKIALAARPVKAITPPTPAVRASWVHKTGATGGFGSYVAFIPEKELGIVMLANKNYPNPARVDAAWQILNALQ
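E. coli AmpC (5.3 nM) in 20 mM phosphate pH 7.0 with 0.01% Triton X-100, preincubated 15 min RT with compound; nitrocefin (2 uL of 800 uM stock) hydrolysis followed by 480 nm absorbance every 20 s over 4 min.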
AmpC nodet inh: blocks E. coli AmpC beta-lactamase in absence of detergent | AmpC nitrocefin hydrolysis, absorbance 480 nm, no detergent | Potency, µM (titrated, usually from 28.7 µM), inactives show at the highest dose activity change, negative = inhibition | 1.8% of 71,000 active | AID 585; further: % of control where 0% means no effect
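AmpC in 20 mM phosphate buffer pH 7.0 was preincubated 15 min at room temperature with compounds. Nitrocefin (800 uM stock) was then added and hydrolysis followed at 480 nm every 20 s for 4 min.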
SmPrx2 inh: blocks S. mansoni peroxiredoxin 2 enzymatic activity; 0.07% of 65,000 active; Potency, µM; S. mansoni Prx2 activity coupled to TGR/GSH (TGR is thioredoxin glutathione reductase), NADPH fluorescence loss, qHTS
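Activity is read as the drop in NADPH fluorescence (365/450 nm), recorded every 30 sec for 8 min after H2O2 addition. Prx2 is coupled to TGR-driven NADPH oxidation through glutathione, in phosphate buffer pH 7.4.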
* hit, by the source's call; ? = inconclusive; . = not tested or not shown; ! = not active in a repeat; [ ] = remark or other dose. Sampled rows, rich in hits. Any-hit rate of the full collection: about 2.6%. Unless noted, the call rests on the fitted dose curve. Potency means the concentration at half of the fitted maximal effect.

SMILES | Anthrax LT inh | AmpC det inh | AmpC nodet inh | SmPrx2 inh
COc1ccccc1NC(=O)C1(C)Cc2ccccc2C(=O)O1 (stereo not drawn) | -1% | 7% | 4µM*[single pt active] | >57
O=C(Nc1ccc(S(=O)(=O)NCc2ccccc2)cc1)Nc1ccc2c(c1)OCO2 | ? | -2% | 10µM* | >57
CCOC(=O)C(C)Sc1nnc(Cc2cc(=O)[nH]c(=O)[nH]2)n1-c1cccc(OC)c1 (stereo not drawn) | 3% | 10% | 4µM*[single pt active] | >57
Cc1ccc(Cn2ccc(NC(=O)c3cc(-c4ccccc4)on3)n2)cc1 | -13% | -1% | ? | >57
COc1ccccc1CNC(=O)c1cc2sccc2n1C | ? | -1% | 16% | >57
O=C(Cn1ncc2c(=O)oc3ccccc3c21)N1CCN(C(=O)c2ccco2)CC1 | -4% | -2% | 5% | ?
O=C(C1CCCN1S(=O)(=O)c1cccc2cccnc12)N1CCc2ccccc2C1 (stereo not drawn) | -9% | 8% | 4µM*[single pt active] | >57
CCCCCCCCCCCCC/C=C\[C@@H](O)[C@H](CO)NC(C)=O | 16µM* | -9% | 81% | >57
Cc1nc2ccccc2c2oc(C(=O)N3CCc4ccccc4C3)cc12 | 10µM* | 2% | 151% | >57
COc1ccc(-c2nc(CS(=O)CC(=O)NCc3ccco3)c(C)o2)cc1OC (stereo not drawn) | -2% | 12% | 4µM*[single pt active] | >57
CCC(C)NC(=O)C1c2ccccc2C(=O)N1Cc1ccccc1OC (stereo not drawn) | 9% | -3% | 4% | >57
C[C@@]12CC[C@H](O)C[C@@H]1CC[C@H]1[C@H]2C[C@@H](O)[C@]2(C)[C@@H](C3=CC(=O)OC3)CC[C@@]12O | ? | 7% | -10% | >11
O=C(c1cnccn1)N1CCC2(CCCN(Cc3ccncc3)C2)CC1 | -1% | 0% | 28% | >57
Cc1nc2ccc(S(=O)(=O)NC(C(=O)NCc3cccs3)C(C)C)cc2s1 (stereo not drawn) | -13% | 11% | 4µM*[single pt active] | >57
O=C(c1ccco1)N1CCN(c2ncnc3c2cnn3-c2ccccc2)CC1 | . | -4% | -1% | >57
O=C1c2ccccc2C(Nc2ccc(Cl)cn2)N1c1ccccn1 (stereo not drawn) | -22% | 15% | 4µM*[single pt active] | >57
O=C(Cn1ncc2c(=O)oc3ccccc3c21)NCCN1CCN(c2ccccc2F)CC1 | 0% | 12% | 4µM*[single pt active] | >57
COc1ccc2c(c1O)-c1cccc3c1[C@H](C2)N(C)CC3 | ? | 0% | -4% | >57
COc1ccccc1CNC(=O)c1cc2c(=O)n(C)c3ccccc3c2n1C | 3% | 11% | 4µM*[single pt active] | >57
Cc1cc(NC(=O)CSc2c3c(nc4ccccc24)CCC3)no1 | ? | 12% | 4µM*[single pt active] | >57
O=c1c2ccccc2sn1-c1ccc(S(=O)(=O)N2CCCC2)cc1 | 0.13µM* | -5% | -6% | >57
CCc1cc(=O)oc2cc(C)c3c(C)coc3c12 | -16% | -4% | -8% | >57
CN1CCN(CCCNC(=O)c2cc3c(=O)n(C)c4ccccc4c3s2)CC1 | 10µM* | 5% | 33% | >57
ClCC[N+]12CC[N+](CCCl)(CC1)C2 (tested in a mixture with another compound) | -2%[8 µM] | -4%[5.75 µM] | 4%[5.75 µM] | >57
O=C1CC(c2ccc(S(=O)(=O)NCc3ccccc3)cc2)CN1 (stereo not drawn) | -8% | 14% | 4µM*[single pt active] | >57
SMILES | Anthrax LT inh | AmpC det inh | AmpC nodet inh | SmPrx2 inh
Cc1c(Cl)cccc1NC(=O)c1cc(-c2ccc(O)cc2)on1 | ? | 3% | 13µM*[single pt active] | >57
Cc1nc2ccccc2c2oc(C(=O)Nc3ccc4c(c3)OCCO4)cc12 | 0.79µM* | 1% | -1% | >57
CCCn1c(C)nc2c(NC3CCN(Cc4ccccc4)CC3)nc(C)nc21 | 1% | 10% | 9% | .
O=c1cnc2cncnc2n1Cc1ccccc1 | ? | -3% | 14% | >57
CCCC(=O)N1CCN(c2ccc(NC(=O)c3cc4ccccc4o3)cc2Cl)CC1 | 6.3µM* | -2% | 50% | >57
COc1cccc(-n2c(Cc3cc(=O)[nH]c(=O)[nH]3)nnc2SCC(=O)N2CCCCC2)c1 | -2% | 12% | 4µM*[single pt active] | >57
COC(=O)NC(/C(C(=O)OC)=C(\C)NCc1ccccc1)c1ccc2ccccc2c1 (stereo not drawn) | -21%[8 µM] | . | . | .
O=C(Nc1cccc(Br)c1)c1cc2ccccc2o1 | 5µM* | -3% | -4% | .
O=c1[nH]c2c(s1)C(c1ccccc1)C1C3CCC(C3)C1S2 (stereo not drawn) | ? | 9% | 1.6µM* | >57
O=C(Cn1ncc2c(=O)oc3ccccc3c21)N1CCC(N2CCCCC2)CC1 | -13% | 10% | 3.2µM*[single pt active] | >57
Cc1ccc(S(=O)(=O)Oc2ccc(N=Nc3ccc(-c4ccc(N=Nc5c(O)ccc6cc(S(=O)(=O)O)cc(S(=O)(=O)O)c56)c(C)c4)cc3C)cc2)cc1 | 16µM* | -6% | 0.32µM* | .
O=S(=O)(c1ccccc1)N1CCC[C@@]2(CCN(C(c3ccccc3)c3ccccc3)C2)C1 | 1% | -3% | 15% | >57
Cc1nonc1NC(=O)CSc1nc(C2CCCCC2)nc2ccccc12 | ? | -2% | -13% | >57
Cc1ccc(CSc2nnc(Cn3c(=O)sc4ccccc43)n2C)cc1 | -9% | 6% | 26% | >57
COc1ccc(N(CC(=O)N2CC=C(c3ccccc3)CC2)S(=O)(=O)c2c(C)noc2C)cc1 | ? | 13% | 4µM*[single pt active] | >57
CC(C)(C)C(=O)COC(=O)c1cccc(NC(=O)c2ccco2)c1 | -10% | -6% | 10% | >57
CO[C@@H](C)[C@](O)(C(=O)OC1=CCN2CC[C@H](O)[C@H]12)C(C)C | -16% | -3% | -3% | >57
O=C(O)CSSCC(=O)O | ? | -3%[5.75 µM] | 0%[5.75 µM] | >57
O=C(Nc1cccc(Cl)c1)c1ccc2c(=O)n3c(nc2c1)CCCCC3 | 13µM* | -4% | 16% | >57
C=C1C[C@@]23C[C@]1(O)CC[C@@H]2[C@]12C=C[C@@H](O)[C@@](C)(C(=O)O1)[C@@H]2[C@@H]3C(=O)O | ? | 0% | -8% | >57
COc1ccc(NC(=O)C2CCCN(S(=O)(=O)c3cccnc3)C2)c(OC)c1 (stereo not drawn) | -2% | 16% | 4µM*[single pt active] | >57
C[C@@H]1c2ccccc2CN1CC1=NCCN1 | -3% | -2% | 26% | >57
COc1cc2c(cc1OC)[C@@]13CCN4C=C5CCO[C@H]6CC(=O)N2[C@@H]1[C@@H]6[C@H]5C[C@H]43 | -2%[8 µM] | -3%[5.75 µM] | 9%[5.75 µM] | >57
CCCCN(CC)CCCNC(=O)c1cc2c(=O)n(C)c3ccccc3c2n1C | 4µM* | 14% | 21% | >57
COc1cccc(-n2c(Cc3cc(=O)[nH]c(=O)[nH]3)nnc2SC(C)C)c1 | 5% | 13% | 4µM*[single pt active] | >57
COc1ccc(NC(=O)c2cc(-c3cc(C)ccc3O)n[nH]2)cc1Cl | ? | -3% | -12% | >57
Fc1ccc(C2CC(c3ccco3)n3ncnc3N2)cc1 (stereo not drawn) | -11% | 11% | 4µM*[single pt active] | >57
CCOC(=O)c1sc(NC(=O)CSc2nnc(-c3ccco3)n2CC)c(C(=O)OCC)c1C | 10µM* | 11% | 86% | >57
O=C1Nc2ccccc2C(O)(C(=O)NCc2ccco2)N1c1ccc(Cl)c(Cl)c1 (stereo not drawn) | 7.9µM* | -3% | -6% | >57
